Source: PubChem BioAssay (Tox21)
Several values for one entry are separate records, joined by “and”; a condition that tells them apart may be missing. Equal values may be shown once. Inconclusive results are not listed. Entries that show only a call come without a potency. Some compounds were tested as several samples or in several runs, with calls that do not always agree. Activity calls are given as the source filed them. Unless noted, calls follow the shape of the dose curve; as a rule, active = well fitted curve in the direction sought with a large enough effect in the repeat runs; inconclusive = weak or mixed curves; inactive = no such curve, though single readings can be large; an effect the other way counts as inactive or inconclusive.

How the values were obtained:
[1] = qHTS assay to identify small molecule antagonists of the glucocorticoid receptor (GR) signaling pathway - cell viability counter screen (AID 720693); conditions: GR-bla HeLa viability, CellTiter-Glo luminescence, 18 h, with 5 nM dexamethasone present; series mostly up to 58.5 µM; also: nearly all actives have a fitted effect of over 55% in size; also: potency is read from the fitted curve at half-maximal effect
[2] = qHTS assay for identifying genotoxic compounds that show differential cytotoxicity against isogenic chicken DT40 cell lines with known DNA damage response pathways - wild type cell line (AID 743012); conditions: DT40 wild type chicken cells viability, CellTiter-Glo, 40 h; series mostly up to 68.4 µM; also: nearly all actives have a fitted effect of over 60% in size; also: potency is read from the fitted curve at half-maximal effect
Method in brief: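 Viability by ATP luminescence (CellTiter-Glo, 30 min RT) after 40 h compound treatment at 37 C/5% CO2, using 300 parental DNA repair-proficient DT40 cells per well.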

[3] = qHTS assay for identifying genotoxic compounds that show differential cytotoxicity against isogenic chicken DT40 cell lines with known DNA damage response pathways - Rev3 mutant cell line (AID 743014); conditions: chicken DT40 Rev3-/- viability, CellTiter-Glo, 40 h; series mostly up to 68.4 µM; also: nearly all actives have a fitted effect of over 55% in size; also: potency is read from the fitted curve at half-maximal effect
[4] = qHTS assay for identifying genotoxic compounds that show differential cytotoxicity against isogenic chicken DT40 cell lines with known DNA damage response pathways - Rad54/Ku70 mutant cell line (AID 743015); conditions: DT40 Rad54/Ku70 mutant viability, CellTiter-Glo, 40 h; series mostly up to 66.8 µM; also: nearly all actives have a fitted effect of over 60% in size; also: potency is read from the fitted curve at half-maximal effect
[5] = qHTS assay to identify small molecule antagonists of the androgen receptor (AR) signaling pathway - cell viability counter screen (AID 743033; also: nearly all actives have a fitted effect of over 45% in size; also: potency is read from the fitted curve at half-maximal effect); conditions: AR-bla HEK293 viability, CellTiter-Glo luminescence, 16 h; series mostly up to 58.5 µM
[6] = qHTS assay to identify small molecule antagonists of the androgen receptor (AR) signaling pathway using the MDA cell line - cell viability counter screen (AID 743041; also: nearly all actives have a fitted effect of over 45% in size; also: potency is read from the fitted curve at half-maximal effect); conditions: MDA-kb2 viability, CellTiter-Fluor, 16 h, cells co-treated with R1881 androgen agonist; series mostly up to 70.3 µM
Method in brief: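 Viability read by CellTiter-Fluor fluorescence in the same wells as the antagonist screen, added after 15.5 h of a 16 h, 37C exposure. Human breast carcinoma MDA-kb2 AR-luc cells, compounds co-dosed with agonist R1881.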

[7] = molecular target: Androgen receptor (Homo sapiens) (UniProt P10275); assay: qHTS assay to identify small molecule antagonists of the androgen receptor (AR) signaling pathway (AID 743035; active = well fitted inhibition curve with a large enough effect in the signal ratio in the repeat runs, not every such curve was filed as active; the % refers to the signal ratio; also: potency is read from the fitted curve at half-maximal effect); conditions: HEK293 AR-UAS-bla, R1881-stimulated, beta-lactamase FRET, 16 h; series mostly up to 58.5 µM
Method in brief: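 Antagonist mode: AR-bla HEK293 cells co-treated with test compounds and agonist R1881 for 16 h at 37C, 5% CO2. Beta-lactamase activity read as FRET fluorescence after 2 h room-temperature substrate loading.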

[8] = molecular target: Androgen receptor (Homo sapiens) (UniProt P10275); assay: qHTS assay to identify small molecule agonists of the androgen receptor (AR) signaling pathway using the MDA cell line (AID 743040; also: nearly all actives have a fitted effect of over 20% in size); conditions: MDA-kb2 AR-luc cells, MMTV luciferase, 16 h, stronger effect = higher value; series mostly up to 70.3 µM
Method in brief: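 Luciferase agonist assay: 16 h compound exposure at 37C without CO2 in MDA-kb2 AR-luc cells, whose MMTV promoter responds to both AR and GR. Luminescence measured after 30 min room-temperature incubation with ONE-Glo.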

[9] = molecular target: Androgen receptor (Homo sapiens) (UniProt P10275); assay: qHTS assay to identify small molecule antagonists of the androgen receptor (AR) signaling pathway using the MDA cell line (AID 743042; also: nearly all actives have a fitted effect of over 55% in size; also: potency is read from the fitted curve at half-maximal effect); conditions: MDA-kb2 AR-luc, MMTV luciferase, R1881 antagonist, 16 h; series mostly up to 70.3 µM
Method in brief: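 Antagonist mode: compounds plus R1881 agonist added to MDA-kb2 AR-luc cells, incubated 16 h at 37C. Luciferase reporter luminescence quantified, with multiplexed CellTiter-Fluor readout for cell viability.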

[10] = molecular target: Androgen receptor (Homo sapiens) (UniProt P10275); assay: qHTS assay to identify small molecule agonists of the androgen receptor (AR) signaling pathway (AID 743036; active = well fitted activation curve with a large enough effect in the signal ratio in the repeat runs, with a control signal flat, not every such curve was filed as active; the % refers to the signal ratio); conditions: HEK293 AR-UAS-bla GripTite, beta-lactamase FRET ratio, 16 h; series mostly up to 62.4 µM
Method in brief: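 Quantitative HTS of the Tox21 10K library in HEK293 cells bearing a stably integrated UAS-controlled beta-lactamase reporter. Compound exposure lasted 16 h at 37C. Reporter activity was detected by FRET substrate fluorescence after 2 h at room temperature.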

Chain of Androgen receptor (Homo sapiens) (P10275 whole entry, looked up): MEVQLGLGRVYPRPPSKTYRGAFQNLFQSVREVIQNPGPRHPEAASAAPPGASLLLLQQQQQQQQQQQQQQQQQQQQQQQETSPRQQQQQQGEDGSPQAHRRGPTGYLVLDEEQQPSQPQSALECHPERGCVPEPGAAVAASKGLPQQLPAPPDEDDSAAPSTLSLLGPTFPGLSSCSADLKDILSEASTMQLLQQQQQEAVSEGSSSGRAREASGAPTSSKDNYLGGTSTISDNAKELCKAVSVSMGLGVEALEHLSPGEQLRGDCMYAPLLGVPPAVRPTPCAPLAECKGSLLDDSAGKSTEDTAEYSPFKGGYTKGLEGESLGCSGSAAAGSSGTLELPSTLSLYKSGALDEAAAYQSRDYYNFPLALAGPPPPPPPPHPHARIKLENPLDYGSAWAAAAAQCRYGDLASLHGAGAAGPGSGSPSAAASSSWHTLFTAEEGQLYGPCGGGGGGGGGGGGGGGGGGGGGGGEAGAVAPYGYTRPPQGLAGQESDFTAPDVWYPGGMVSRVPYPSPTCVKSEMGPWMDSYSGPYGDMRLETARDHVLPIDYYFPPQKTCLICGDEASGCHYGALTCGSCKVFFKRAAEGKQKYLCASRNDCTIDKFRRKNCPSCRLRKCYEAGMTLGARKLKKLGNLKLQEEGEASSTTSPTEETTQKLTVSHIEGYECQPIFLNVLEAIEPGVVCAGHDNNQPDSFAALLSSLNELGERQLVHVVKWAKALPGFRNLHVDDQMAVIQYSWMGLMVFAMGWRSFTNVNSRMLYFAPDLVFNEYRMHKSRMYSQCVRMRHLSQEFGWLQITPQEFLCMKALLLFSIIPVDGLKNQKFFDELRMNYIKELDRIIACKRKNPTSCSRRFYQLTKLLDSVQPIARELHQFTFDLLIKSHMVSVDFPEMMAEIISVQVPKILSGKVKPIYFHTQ

| SMILES | Potency [1] | Potency [2] | Potency [3] | Potency [4] | Potency [5] | Potency [6] | Potency [7] | outcome [8] | Potency [9] | outcome [10] |
| --- | --- | --- | --- | --- | --- | --- | --- | --- | --- | --- |
| CC(=O)OCC[N+](C)(C)C | inactive | inactive | inactive | inactive | inactive | inactive | – | – | – | – |
| CCOC(=O)c1ccc(OCCN2C[C@H](O)[C@@H](O)[C@H](O)[C@H]2CO)cc1 | inactive | inactive | inactive | inactive | inactive | inactive | – | – | – | – |
| CCn1cc(C(=O)O)c(=O)c2cc(F)c(N3CCNCC3)cc21 | inactive | inactive | inactive | inactive | inactive | inactive | – | – | – | – |
| CO/N=C(/C(=O)N[C@@H]1C(=O)N2C(C(=O)O)=C(COC(N)=O)CS[C@H]12)c1ccco1 | inactive | inactive | inactive | inactive | inactive | inactive | – | – | – | – |
| CC[C@]1(O)C[C@H]2CN(CCc3c([nH]c4ccccc34)[C@@](C(=O)OC)(c3cc4c(cc3OC)N(C=O)[C@H]3[C@@](O)(C(=O)OC)[C@H](OC(C)=O)[C@]5(CC)C=CCN6CC[C@]43[C@@H]65)C2)C1 | inactive | 0.0075 µM (active) | 0.0053 µM (active) | 0.0106 µM (active) | inactive | – | 0.0338 µM (active) | inactive | inactive | – |
| C=CC(=O)[O-].C=CC(=O)[O-].[Zn+2] | inactive | inactive | inactive | inactive | inactive | inactive | – | – | – | – |
| O=C(O)C[C@H](NC(=O)OCc1ccccc1)C(=O)O | inactive | inactive | inactive | inactive | inactive | inactive | – | – | – | – |
| CCOc1ccccc1O[C@H](c1ccccc1)[C@H]1CNCCO1 | inactive | 29.8 µM (active) | 26.6 µM (active) | 13.3 µM (active) | inactive | inactive | – | – | – | – |
| O[C@@H]1CO[C@H]2[C@@H]1OC[C@@H]2O | inactive | inactive | inactive | inactive | inactive | inactive | – | – | – | – |
| COc1cc(Nc2c(C#N)cnc3cc(OCCCN4CCN(C)CC4)c(OC)cc23)c(Cl)cc1Cl | 23.9 µM (active) | 1.88 µM (active) | 2.98 µM (active) | 2.37 µM (active) | 23.9 µM (active) | 33.5 µM (active) | – | – | – | – |
| NC1[C@H]2CN(c3nc4c(cc3F)c(=O)c(C(=O)O)cn4-c3ccc(F)cc3F)C[C@@H]12 (some centres undefined) | inactive | 4.73 µM (active) | 6.68 µM (active) | 7.5 µM (active) | inactive | – | – | inactive | inactive | – |
| C=Cc1ccc(S(=O)(=O)O)cc1 | inactive | inactive and 30.6 µM (active) | inactive and 38.6 µM (active) | inactive and 2.17 µM (active) | inactive | inactive | – | – | – | – |
| CC(=O)c1ccc([N+](=O)[O-])cc1 | inactive | inactive | inactive | inactive | inactive | inactive | – | – | – | – |
| C[C@]1(Cn2ccnn2)[C@H](C(=O)O)N2C(=O)C[C@H]2S1(=O)=O | inactive | inactive | inactive | inactive | inactive | inactive | – | – | – | – |
| CCC1CO1 (centres undefined) | inactive | inactive | inactive | inactive | inactive | inactive | – | – | – | – |
| CCCCCCCCN | inactive | inactive | inactive | inactive | inactive | inactive | – | – | – | – |
| CC1(C)S[C@@H]2[C@H](NC(=O)C(c3ccccc3)S(=O)(=O)O)C(=O)N2[C@H]1C(=O)O (some centres undefined) | inactive | inactive | inactive | inactive | inactive | inactive | – | – | – | – |
| Cc1ccccc1S | inactive | 34.6 µM (active) | 27.5 µM (active) | 38.9 µM (active) | inactive | inactive | – | – | – | – |
| CO[C@]1(NC(=O)CSC(F)F)C(=O)N2C(C(=O)O)=C(CSc3nnnn3CCO)CO[C@H]21 | inactive | inactive | inactive | inactive | inactive | inactive | – | – | – | – |
| Cc1ccc2c(Br)cc(Br)c(O)c2n1 | inactive | 7.5 µM (active) | 9.44 µM (active) | 8.41 µM (active) | inactive | inactive | – | – | – | – |
| Nc1nnc(-c2ccc([N+](=O)[O-])o2)o1 | inactive | 24.3 µM (active) | 19.3 µM (active) | 19.3 µM (active) | – | 61.1 µM (active) | – | – | – | – |
| CCC(C)COC(=O)CC(C)C (centres undefined) | inactive | 68.6 µM (active) | 61.1 µM (active) | 61.1 µM (active) | – | inactive | – | – | – | – |
| CCc1ccccc1 | inactive | inactive | inactive | inactive | inactive | inactive | – | – | – | – |
| CN1C[C@H](C(=O)N[C@]2(C)O[C@@]3(O)[C@@H]4CCCN4C(=O)[C@H](Cc4ccccc4)N3C2=O)C[C@@H]2c3cccc4[nH]cc(c34)C[C@H]21 | inactive | 23.7 µM (active) | 29.8 µM (active) | 16.8 µM (active) | inactive | inactive | – | – | – | – |
| CC(=O)Oc1ccc([N+](=O)[O-])cc1CCl | inactive | 8.63 µM (active) | 1.72 µM (active) | 3.86 µM (active) | inactive | 54.5 µM (active) | – | – | – | – |
| Oc1ccc(Cl)c2cccnc12 | inactive | 2.98 µM (active) | 4.22 µM (active) | – | 13.4 µM (active) | – | 19 µM (active) | inactive | 9.44 µM (active) | inactive |
| CCC(=O)OC | inactive | inactive | inactive | – | inactive | inactive | inactive | inactive | inactive | inactive |
| Cc1ccco1 | inactive | inactive | inactive | inactive | inactive | inactive | – | – | – | – |
| C[C@@H](CN(C)C)CN1c2ccccc2Sc2ccccc21 | inactive | 11.4 µM (active) | 11.4 µM (active) | 11.4 µM (active) | – | inactive | – | – | – | – |
| CC(C)C[C@H](NC(=O)[C@H](CCc1ccccc1)NC(=O)CN1CCOCC1)C(=O)N[C@@H](Cc1ccccc1)C(=O)N[C@@H](CC(C)C)C(=O)[C@@]1(C)CO1 | 5.35 µM (active) | 0.0119 µM (active) | 0.0168 µM (active) | 0.0119 µM (active) | – | inactive | – | – | – | – |
